Test results from PubChem BioAssay AID738 (SRMLSC, 2007).
Screen size: about 98,000 compounds; about 4,900 (5%) were called active. Cut-off read from the data, not from the text of the source: active = inhibition above about 30%; inactive = the rest. What follows is part of a selection rich in actives, with near analogues and random picks from the rest.

Experiment: growth inhibition of yeast control strain, primary screen, counter-screen for post-Golgi transport modulator project (AID 738)
Settings: efflux-deficient yeast background strain, growth absorbance A615, 16 h; at 10 µM; hits give high values

| SMILES | inhibition |
| --- | --- |
| O=C(Nc1ccccc1N1CCCCC1)c1cccc(F)c1 | 31.6% (active) |
| Cc1noc(C)c1COC(=O)c1cc2ccccc2cc1O | 19.3% (inactive) |
| C=CCn1c(N)c(C(=O)OCC(C)C)c2nc3ccccc3nc21 | 9.88% (inactive) |
| CCOC(=O)C1=C(CN2CCc3ccccc32)NC(=O)NC1c1ccc(Cl)cc1 (stereo unspecified) | 40.8% (active) |
| O=c1c2ccccc2oc2nc(C3CCCCC3)n(Cc3ccco3)c(=O)c12 | 78.7% (active) |
| O=S(=O)(N/N=C\c1cccn1-c1ccccc1)c1ccc2ccccc2c1 | 16.6% (inactive) |
| c1ccc(-c2cn3cccnc3n2)cc1 | 10% (inactive) |
| O=c1c2ccccc2nc2n1C(CSCc1cccc(C(F)(F)F)c1)CS2 (stereo unspecified) | 4.97% (inactive) |
| COC(=O)CN(C(=S)Nc1ccc(Cl)cc1)C1CC(=O)N(c2ccc(OC)cc2)C1=O (stereo unspecified) | 7.41% (inactive) |
| COc1ccc(C(=O)N2CCc3cc(OC)c(OC)cc3C2c2cccc([N+](=O)[O-])c2)cc1 (stereo unspecified) | 20% (inactive) |
| CS(=O)(=O)N(CC(O)Cn1c2ccccc2c2ccccc21)c1cccc2ccccc12 (stereo unspecified) | 46.2% (active) |
| CC1C/C(=N/NC(=O)c2cccs2)CC(C)(C)C1 (stereo unspecified) | 9.76% (inactive) |
| O=C(COc1ccccc1)NCc1ccc2c(c1)OCO2 | 9.88% (inactive) |
| Cc1nc(C)c(C(=O)N(c2ccc(C)c(C)c2)C(C(=O)NCc2ccco2)c2ccccc2)s1 (stereo unspecified) | -4.44% (inactive) |
| CC(Oc1ccc(Cl)cc1Cl)C(=O)/C=C/N(C)C (stereo unspecified) | 27.4% (inactive) |
| CC(C)CC(=O)N1CCC(O)(CS(=O)(=O)Cc2ccccc2)CC1 | 12.7% (inactive) |
| COc1ccc(OCC(=O)N2CCN(C(=O)COc3ccccc3)CC2)cc1 | -2.43% (inactive) |
| CCOC(=O)C1CCN(c2ncnc3c2oc2ccc(Br)cc23)CC1 | 47.4% (active) |
| COC(=O)c1ccccc1NC(=O)CN(Cc1ccc(Cl)cc1)S(C)(=O)=O | 20.7% (inactive) |
| Cn1cnc([N+](=O)[O-])c1Sc1ccccc1 | 7.56% (inactive) |
| CCOC(=O)CNC(=O)CSc1nnnn1-c1cc(C)ccc1C | 3.59% (inactive) |
| COc1cnc(SCc2ccc(Cl)c(Cl)c2)nc1Cl | 16.9% (inactive) |
| Cc1cccc(NC(=S)N2CCC(c3nc4ccccc4s3)CC2)c1 | 10.4% (inactive) |
| COCCNS(=O)(=O)c1cc(Br)ccc1OC | 2.48% (inactive) |
| O=C(c1ccc(Cl)cc1)c1ccc(OCC(O)CN2CCCCC2)cc1 (stereo unspecified) | 7.05% (inactive) |
| Cc1ccc(N2C(=O)C(Cc3ccccc3)NC2=S)cc1 (stereo unspecified) | 5.73% (inactive) |

| SMILES | inhibition |
| --- | --- |
| Cc1c(C(=O)N2CC(C)OC(C)C2)sc2nc(-c3ccccc3)cn12 (stereo unspecified) | 7.66% (inactive) |
| CC(C)Oc1ccc(CCc2n[nH]c(=S)n2Cc2ccccc2)cc1 | -1.67% (inactive) |
| COc1ccc(Cl)cc1C(=O)Nc1ccc(N(C)C(C)=O)cc1 | 32.4% (active) |
| COc1ccc(C(C(=O)NCc2ccccc2)N(Cc2cccs2)C(=O)c2cnccn2)cc1 (stereo unspecified) | 7.02% (inactive) |
| CCCC(C(=O)NCc1ccco1)N(C(=O)CNS(=O)(=O)c1ccccc1)C1CCCC1 (stereo unspecified) | -6.03% (inactive) |
| CCOC(=O)N1CCN(C(=O)c2ccc(CN(c3ccc(C)c(C)c3)S(C)(=O)=O)cc2)CC1 | 3.07% (inactive) |
| O=C(CN1C(=O)CC(c2ccccc2)=Nc2ccccc21)NC1CCCCC1 | 7.73% (inactive) |
| COc1ccc(CCN(C(=O)COc2ccccc2)c2nc(-c3ccccc3)cs2)cc1OC | 4.48% (inactive) |
| Nc1ccc(C(=O)OCC(=O)NC2CCCc3ccccc32)cc1[N+](=O)[O-] (stereo unspecified) | 16.1% (inactive) |
| CCOC(=O)C1CCN(C(=O)c2oc3ccc(S(=O)(=O)N4CCCCCC4)cc3c2C)CC1 | 8.75% (inactive) |
| Cc1csc(=NC(=O)c2ccccc2)n1CCO | 7.5% (inactive) |
| O=S(=O)(NC1CCCCC1)c1ccc(F)c2ccccc12 | 35.4% (active) |
| O=C(CCC(=O)OCc1cccc(C(=O)Oc2ccccc2)c1)Nc1cccc2ccccc12 | 0.79% (inactive) |
| O=C(Nc1cc(-c2nn(CC(=O)N3CCCCC3)c(=O)c3ccccc23)ccc1N1CCOCC1)c1ccc(Cl)cc1 | 0.85% (inactive) |
| S=c1[nH]nc(-c2ccco2)n1/N=C/c1ccc(Br)s1 | 32.1% (active) |
| CCCn1c(C(O)c2cc(OC)ccc2OC)nc2ccccc21 (stereo unspecified) | 17.6% (inactive) |
| CCN1CCN(c2ccc([N+](=O)[O-])cc2C(=O)c2ccc(Cl)cc2)CC1 | 26.2% (inactive) |
| O=C(CSc1nnc(-c2ccccc2)o1)N1CCOCC1 | 7.42% (inactive) |
| COc1ccc(C)cc1NC(=O)CCC(=O)Nc1nnc(C(F)(F)F)s1 | 0.61% (inactive) |
| CCCCOc1ccc(C(C)(O)CCN2CCOCC2)cc1 (stereo unspecified) | 12.6% (inactive) |
| CCOC(=O)c1ccc(N2C(=O)CC(N3CCC(C(=O)OCC)CC3)C2=O)cc1 (stereo unspecified) | 0% (inactive) |
| Cc1cc(C=O)c(C)n1-c1ccc(NC2CCCCC2)c([N+](=O)[O-])c1 | 39% (active) |
| O=C(CSc1nnc(-c2cccs2)n1-c1ccccc1)NCc1ccco1 | 6.51% (inactive) |
| Clc1ccc2c(c1)C1=C(C(c3ccncc3)O2)C(c2ccc(Br)cc2)n2ncnc2N1 (stereo unspecified) | 44.5% (active) |
| O=C(/C=C/c1cc2c(cc1Br)OCO2)NCc1ccc(Cl)cc1 | 9.36% (inactive) |
